About 83,000 compounds went through this panel and 20% of them were active in at least one assay; those are over-represented in the sample as a whole.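 For each line, cells grew in 96-well plates with the test compound present at a single concentration for 48 hours.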 Unmarked numbers belong to inactive results. Activity calls are given as the source filed them. The calls were made as follows: active = growth percent below 10; inactive = the rest.
How the values were obtained:
Test in all cases: NCI-60 one-dose screen, 48 h (100 = growth as untreated, 0 = no growth, -100 = all killed)
Settings in all cases: 10 µM unless noted
DU-145 prostate = tested on: DU-145 prostate
K-562 leukemia = tested on: K-562 leukemia
MALME-3M melanoma = tested on: MALME-3M melanoma
MDA-MB-231 breast = tested on: MDA-MB-231 breast
RXF 393 renal = tested on: RXF 393 renal
SF-268 CNS = tested on: SF-268 CNS
SF-295 CNS = tested on: SF-295 CNS
SF-539 CNS = tested on: SF-539 CNS
UACC-257 melanoma = tested on: UACC-257 melanoma
M14 melanoma = tested on: M14 melanoma
HCT-15 colon = tested on: HCT-15 colon
HT29 colon = tested on: HT29 colon
SNB-75 CNS = tested on: SNB-75 CNS
SNB-19 CNS = tested on: SNB-19 CNS
U251 CNS = tested on: U251 CNS
PC-3 prostate = tested on: PC-3 prostate
SK-MEL-5 melanoma = tested on: SK-MEL-5 melanoma
UACC-62 melanoma = tested on: UACC-62 melanoma
LOX IMVI melanoma = tested on: LOX IMVI melanoma
SK-MEL-28 melanoma = tested on: SK-MEL-28 melanoma

SMILES | growth (DU-145 prostate) | growth (K-562 leukemia) | growth (MALME-3M melanoma) | growth (MDA-MB-231 breast) | growth (RXF 393 renal) | growth (SF-268 CNS) | growth (SF-295 CNS) | growth (SF-539 CNS) | growth (UACC-257 melanoma) | growth (M14 melanoma) | growth (HCT-15 colon) | growth (HT29 colon) | growth (SNB-75 CNS) | growth (SNB-19 CNS) | growth (U251 CNS) | growth (PC-3 prostate) | growth (SK-MEL-5 melanoma) | growth (UACC-62 melanoma) | growth (LOX IMVI melanoma) | growth (SK-MEL-28 melanoma)
CC(=O)N1N=C(c2ccc(Nc3ccnc4cc(Cl)ccc34)cc2)CC1c1ccc(Cl)cc1 (stereo not given) | 67.3% | 19.1% | 26.8% | 72.7% | 42.3% | 53.3% | 15.4% | 86.4% | 61.7% | 47.6% | 30.1% | 25.9% | 59.6% | 65.6% | 57.9% | 37.8% | -50.1% (active) | 44.2% | 33.6% | 45.9%
Cc1cc2c(cc1C)[n+](Cc1ccc3ccccc3c1)cn2Cc1ccc2ccccc2c1 | -89.5% (active) | -57.3% (active) | -78.7% (active) | -75.7% (active) | -87% (active) | -81.2% (active) | -80.9% (active) | -93.2% (active) | -55.6% (active) | -78.8% (active) | -77.4% (active) | -83.3% (active) | -73.6% (active) | -77.2% (active) | -91.6% (active) | -84% (active) | -99.2% (active) | -80.5% (active) | -86.7% (active) | -91.9% (active)
NC(=N\N=C/Cc1ccccc1)/C(N)=N\N=C\Cc1ccccc1 | 101% | 103% | 144% | 97.7% | 121% | 94% | 108% | 93% | 101% | 105% | 94.9% | 120% | 98.5% | 96.6% | 106% | 101% | 107% | 96.1% | 96.8% | 120%
CCCc1n(Cc2ccc3ccccc3c2)cc[n+]1Cc1ccc2ccccc2c1 | 20.3% | 2.49% (active) | -49.6% (active) | -80.1% (active) | -30.4% (active) | 7.55% (active) | -1.49% (active) | 1.21% (active) | -33.6% (active) | -28.4% (active) | 53.8% | -22.5% (active) | -13.9% (active) | -7.08% (active) | 0.776% (active) | -2.89% (active) | -98.1% (active) | -67.2% (active) | -84.3% (active) | -40.3% (active)
COc1cnc2c(c1)C(=O)c1c-2n(CCCNC(C)C)c(=O)c2cc(F)ccc12 | -8.54% (active) | -6.91% (active) | -70.1% (active) | 1.51% (active) | -85.5% (active) | 4.2% (active) | -23% (active) | -73.4% (active) | -16% (active) | -81.9% (active) | -5.08% (active) | 0.147% (active) | -22.5% (active) | 11% | -32.8% (active) | -5.02% (active) | -98.5% (active) | -44.2% (active) | -68% (active) | -11.1% (active)
NC(=O)NC1(C(=O)O)CCCC1 | 118% | 99.9% | 114% | 109% | 125% | 106% | 116% | 102% | 101% | 113% | 99.9% | 108% | 100% | 113% | 99.9% | 100% | 111% | 115% | 103% | 122%
Nc1nc(SCc2cccnc2)c2ncn(C3OC(CO)C(O)C3O)c2n1 (stereo not given) | 113% | 113% | 92.4% | 94.7% | 101% | 90.6% | 99.1% | 95.1% | 92.7% | 97.8% | 102% | 106% | 101% | 98.7% | 98.3% | 89.4% | 99.5% | 84.8% | 102% | 111%
O=C1NC(=S)S/C1=C\c1cc(Br)ccc1O | 105% | 112% | 71.8% | 96.7% | 115% | 90.1% | 111% | 93.1% | 105% | 88.5% | 97.8% | 119% | 97.8% | 107% | 99.9% | 104% | 92.6% | 84.8% | 100% | 111%
O=C1C=CC(=O)N1c1ccccc1N1C(=O)C=CC1=O | 110% | 50.2% | 144% | 92.6% | 111% | 97.7% | 125% | 100% | 115% | 110% | 99.6% | 99.2% | 91.7% | 91% | 108% | 97.5% | 106% | 87.4% | 97.2% | 114%
O=C(CSc1ncc(-c2ccccc2)n1-c1ccccc1)Nc1ccc(-c2nc3ccccc3s2)cc1 | 68.4% | 70.7% | 17% | 95.4% | 93.2% | 54.3% | 96.4% | 59.8% | 48.8% | 72.8% | 69% | 38.1% | 103% | 90.4% | 24.7% | 80% | 75.7% | 87.3% | 63.5% | 80%
CC[C@@H](c1ccc(O)c(O)c1)[C@@H](CC)c1ccc(O)c(O)c1 | 110% | 31.8% | 39.2% | 89.7% | 71.5% | 98% | 130% | 102% | 101% | 62.4% | 58.1% | 95.4% | 82.4% | 97.7% | 89.9% | 75.5% | 91.4% | 64.5% | 61% | 87.1%
C[C@H](C(=O)N[C@@H](Cc1ccc(-c2ccccc2)cc1)C(=O)NC1CC(C)(C)NC(C)(C)C1)c1ccc(-c2ccccc2)c(F)c1 | -89.3% (active) | -53.7% (active) | -77.4% (active) | -53.6% (active) | -55.6% (active) | -58.1% (active) | -54.5% (active) | -78.6% (active) | -62.9% (active) | -79.2% (active) | -75% (active) | -61.2% (active) | 13.3% | -6.87% (active) | -71% (active) | -65.5% (active) | -93.1% (active) | -43.9% (active) | -85.3% (active) | -77.7% (active)
OC(c1cc(-c2cccc(Cl)c2)nc2ccccc12)C1CCCCN1 (stereo not given) | -33.8% (active) | -47.2% (active) | -69.6% (active) | -6.36% (active) | -46.4% (active) | 21.4% | -47.5% (active) | -52.9% (active) | -91.9% (active) | -81.5% (active) | -61.9% (active) | -74.5% (active) | -5.41% (active) | 18.1% | -85.1% (active) | -26.2% (active) | -67.5% (active) | -41.2% (active) | -90.7% (active) | -94.2% (active)
O=C(C(=O)N1CCOCC1)c1cn(CCCn2cc(C(=O)C(=O)N3CCOCC3)c3ccccc32)c2ccccc12 | 115% | 111% | 99.8% | 93.4% | 119% | 105% | 106% | 102% | 107% | 101% | 104% | 99.7% | 94.7% | 93.9% | 102% | 89.9% | 100% | 93.5% | 104% | 110%
COc1cc(C2CC(C3C(=O)N(C)C(=O)N(C)C3=O)=NN2c2cc(Cl)cc(Cl)c2)cc(OC)c1OC (stereo not given) | 107% | 88.4% | 89.1% | 103% | 99.3% | 103% | 84.4% | 96% | 74.2% | 89.3% | 98.2% | 91.6% | 100% | 91.7% | 92.5% | 74.3% | 91.3% | 75.6% | 99% | 101%
